Source: PubChem
Shn3 3UTR inh: reduces Shn3 3'UTR luciferase signal in osteoblasts; AID 588674; Clone20 osteoblast Shn3 3'UTR firefly luciferase, 24 h; inhibition, % at 12.5 µM; 0.52% of 360,000 active;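 active means mean inhibition of at least 75% with every replicate also reaching 75%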;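 further: 0% = median of neutral control wells and 100% = pilot-screen positive control compound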
CF NFkB inh: inhibitors of cystic fibrosis induced NF-kB | KKLEB NF-kB-GFP reporter, PAF-induced, GFP fluorescence overnight | inhibition, % at 5 µM | 0.86% of 360,000 active | AID 588850;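 active means at least 50% inhibition at 5 µM, scaled per plate between neutral and stimulator controls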;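 further: PAF is a Pseudomonas aeruginosa culture filtrate used as stimulus; plate controls were PAF-stimulated DMSO wells for no effect and unstimulated DMSO wells for full effect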
Peg3 promoter: inhibitors of Peg3 promoter; 1.7% of 360,000 active; inhibition, % at 20 µM; HeLa PEG-Prom luciferase reporter, luminescence, overnight;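 active means inhibition of at least 50% at 20 µM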
KKLEB cytotox: counter-screen for CF NF-kB inhibitors: cytotoxicity | AID 602141 | KKLEB CF airway cells viability, ATPlite luminescence, overnight; active compounds read low; cells stimulated with P. aeruginosa culture filtrate | 0.36% of 360,000 active | activity change (cytotoxicity), % at 5 µM;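 active means corrected activity change at or below -50% at 5 µM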
MITF TRPM1 inh: MITF TRPM1 promoter inhibition in SK-MEL-5 cells; SK-MEL-5 TRPM1 promoter luciferase, 24 h; inhibition, % at 12.5 µM; 0.83% of 330,000 active; AID 488899;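 active means mean inhibition across replicates of 60% or more, whatever share of single replicates reaches that level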
HIF-2a block: inhibitors of HIF-2a | 786-0 RCC cells HIF-2a reporter, luciferase luminescence, overnight | inhibition, % at 18.8 µM | 0.72% of 360,000 active;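 active means inhibition of the luminescence signal of 40% or more relative to plate controls, in a single-dose primary screen at 18.75 µM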
Mdm2 MdmX conf: Mdm2/MdmX (human) interaction inhibition, confirmed; shares compounds with HIF-2a block; SaOS-2 split-luciferase Mdm2/MdmX complementation, luminescence; inhibition, % at 8 µM; 99% of 740 active; AID 504601;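 active means mean inhibition of the luminescence signal across two replicates at or above 26 percent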
Target sequence (O15151 whole entry, looked up): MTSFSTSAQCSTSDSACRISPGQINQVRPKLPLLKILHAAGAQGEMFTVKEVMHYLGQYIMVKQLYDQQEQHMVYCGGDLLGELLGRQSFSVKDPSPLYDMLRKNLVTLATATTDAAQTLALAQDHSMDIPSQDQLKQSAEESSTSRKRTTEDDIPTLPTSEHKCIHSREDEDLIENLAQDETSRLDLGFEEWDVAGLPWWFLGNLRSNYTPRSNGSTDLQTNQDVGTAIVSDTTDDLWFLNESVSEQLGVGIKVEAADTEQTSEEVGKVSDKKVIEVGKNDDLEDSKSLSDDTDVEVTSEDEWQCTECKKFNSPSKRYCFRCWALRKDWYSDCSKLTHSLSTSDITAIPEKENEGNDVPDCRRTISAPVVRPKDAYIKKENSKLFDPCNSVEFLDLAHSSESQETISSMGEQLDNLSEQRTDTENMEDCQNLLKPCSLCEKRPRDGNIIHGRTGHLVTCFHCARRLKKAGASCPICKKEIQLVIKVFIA
Target sequence (Q00987 whole entry, looked up): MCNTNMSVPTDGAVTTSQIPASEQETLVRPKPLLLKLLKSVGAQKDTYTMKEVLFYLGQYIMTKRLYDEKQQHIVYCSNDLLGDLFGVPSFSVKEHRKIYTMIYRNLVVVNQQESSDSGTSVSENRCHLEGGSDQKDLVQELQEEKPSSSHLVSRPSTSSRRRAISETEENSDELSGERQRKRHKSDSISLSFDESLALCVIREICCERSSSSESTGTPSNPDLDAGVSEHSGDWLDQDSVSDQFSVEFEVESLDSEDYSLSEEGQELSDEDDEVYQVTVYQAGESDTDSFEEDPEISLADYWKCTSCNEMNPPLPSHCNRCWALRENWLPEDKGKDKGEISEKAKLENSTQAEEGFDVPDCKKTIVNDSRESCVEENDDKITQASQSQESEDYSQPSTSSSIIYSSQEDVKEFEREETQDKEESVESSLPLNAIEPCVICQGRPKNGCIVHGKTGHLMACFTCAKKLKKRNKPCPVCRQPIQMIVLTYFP
HIF-2a conf: HIF-2a inhibition, single concentration confirmation | shares compounds with HIF-2a block | 786-0 RCC cells, HIF-2a luciferase reporter luminescence, overnight | inhibition, % at 18.8 µM | 56% of 1,800 active;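 active means mean inhibition across four replicates of at least 40 percent at the single tested concentration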
HIF-1a cs: inhibits HIF-1a reporter, a counter-screen for HIF-2a inhibitors; shares compounds with HIF-2a block; MiaPaCa-2 HIF-1a luciferase reporter, desferoxamine, overnight; inhibition, % at 18.8 µM; 72% of 1,800 active; AID 651589;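 active means mean inhibition of the reporter signal across four replicates at the single tested dose of 50% or more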
Active calls of the source: *; . = not tested or not shown. Only some compounds are listed: those with a hit (about 2.7% of all), similar ones and a draw of the others.

SMILES	Shn3 3UTR inh	CF NFkB inh	Peg3 promoter	KKLEB cytotox	MITF TRPM1 inh	HIF-2a block	HIF-2a conf	HIF-1a cs	others
COc1ccc(-c2ccc3c(c2)CNCc2cnnn2-3)cc1	-60	-39	-241	16	.	-218	.	.
O=[N+]([O-])c1c(Cl)c(Cl)c(Cl)c(Cl)c1Cl	7	-4	9	-13	9	7	.	.
CC(=O)OC[C@]12CCC(C)=C[C@H]1O[C@@H]1[C@H](O)[C@@H](OC(C)=O)[C@@]2(C)[C@]12CO2	99*	104*	108*	-56*	91*	90*	81*	105*
CCOC(=O)CNC(=O)N1Cc2cc(-c3cccc(F)c3)ccc2-n2nncc2C1	1	-21	-2	-15	.	3	.	.
C=C(C)CSc1nnc([C@@H](N)Cc2c[nH]c3ccccc23)o1	-7	-4	5	0	3	3	.	.
COc1cc2c(cc1O)C[C@H]1NCCc3cc4c(c-2c31)OCO4	4	-315	44	17	23	50*	35	104*
O=C1NC(=O)C2(CCN(c3ccccc3)CC2)C(=O)N1	-17	23	-10	-17	-8	14	.	.
Nc1ncnc2c1ccn2[C@@H]1O[C@H](CO)[C@@H](O)[C@H]1O	96*	87*	100*	-97*	.	35*	29	103*	Mdm2 MdmX conf=103*
CSCCC(c1nnnn1-c1ccc2c(c1)OCCO2)N1CCC2(CC1)C(=O)NCN2c1ccccc1 (configuration not stated)	5	0	30	-3	.	11	.	.
COC(=O)C(Cc1ccc(N(CCCl)CCCl)cc1)N=Cc1ccccc1O (configuration not stated)	54	75*	97*	-48	62*	72*	-5	100*	Mdm2 MdmX conf=103*
NC(N)=N/N=C/c1cn(-c2ccccc2)nc1-c1cccs1	0	10	106*	-24	44	-34	.	.	Mdm2 MdmX conf=103*
COC(=O)[C@@H]1N=C(c2ccc(OC)cc2)O[C@]12C(=O)N(Cc1ccc(OC)cc1)c1ccccc12	.	.	.	.	.	-4	.	.
FC(F)(F)c1cccc(NC2=NCCS2)c1	10	4	-16	-8	.	-8	.	.
C[C@H]1CCC/C=C/[C@@H]2C[C@H](O)C[C@H]2[C@H](O)/C=C/C(=O)O1	97*	76*	43	17	81*	60*	43*	75*	Mdm2 MdmX conf=96*
O=S(=O)(c1cccc2ccccc12)N1Cc2ccccc2-n2nncc2C1	32	-18	8	-8	.	-3	.	.
C[C@@H]1C(=O)O[C@H]2[C@H](O)[C@]34[C@@H]5OC(=O)[C@]3(OC3OC(=O)[C@H](O)C34[C@H](C(C)(C)C)[C@@H]5O)[C@@]12O (some centres not stated)	-12	-1	1	2	8	-2	.	.
Oc1ccc(-[n+]2c(-c3ccccc3)cc(-c3ccccc3)cc2-c2ccccc2)cc1	22	40	86*	-15	84*	-22	.	.	Mdm2 MdmX conf=102*
C=C1C(=O)O[C@@H]2C[C@@H](C)[C@@H]3C=CC(=O)[C@@]3(C)[C@@H](O)[C@H]12	99*	88*	92*	-60*	106*	97*	.	.	Mdm2 MdmX conf=100*
Cc1nc2cc(-c3cccc(F)c3)nn2c(C)c1CCC(=O)N1CCC2(CC1)OCCO2	36	-6	-51	6	6	75*	82*	53*
CC1=CC2OC3CC4OC(=O)C=CC=CC(=O)OCCC(C)C(O)C(=O)OCC2(CC1O)C4(C)C31CO1 (configuration not stated)	89*	84*	101*	-44	86*	75*	72*	103*
O=C1C2CC(CN3CCCCC23)C2CCCCN12 (configuration not stated)	-6	-10	4	-9	.	10	.	.
